The full list was thinned out, with hits kept by preference.
Vaccinia pol inh = inhibitors of vaccinia virus processive DNA synthesis (E9 polymerase); in vitro processive DNA synthesis, absorbance read-out; hits give low values; normalized absorbance, % (test concentration not listed); 46,000 tested, 0.94% active; AID 493162; in the data active = normalized absorbance mostly below about 85%, no sharp cut-off; inactive = mostly above about 86%
Of the large screens only hits and unclear results are named; the others gave an inactive call.

CCc1ccc(/C=C2\Sc3ccccc3N(CC(=O)O)C2=O)cc1	Vaccinia pol inh 66.5
CC(=O)Oc1c(Sc2ccccc2)c(C)nn1C(C)(C)C	Vaccinia pol inh 83
CC1=NN2C(=N)/C(=C/c3cn(CCOc4c(C)cccc4C)c4ccccc34)C(=O)N=C2S1	none
O=C1C2CCCC1CC(C(=O)N1CCCCC1)C2 (stereo not given)	none
COc1ccc(-c2cc(=Nc3ccc(C)cc3C)c3cc(O)ccc3o2)cc1	none
COc1ccc(-c2cc(=O)c3cc(OC(=O)Cc4ccccc4)ccc3o2)cc1	none
O=C(O)CCCC(=O)Nc1nc2ccccc2[nH]1	none
COc1cc2cc(C)nc(Cc3cccc4ccccc34)c2cc1OC	none
CCCn1c(C2CC(=O)N(Cc3ccccc3)C2)nc2ccccc21 (stereo not given)	none
NC(=O)C1CCN(c2c(Cl)cncc2Cl)CC1	none
COc1cc2cc3c4c(cc(OC)c(OC)c4c2cc1OC)CCN3C	Vaccinia pol inh 66
Cc1cccc(CCNC(=O)c2cc3c(=O)n(C)c4ccccc4c3s2)c1	none
CCn1nc(-c2ccccc2)cc1-n1cnc2ccccc21	none
NC(=O)Cn1cc(/C=C2/C(=O)NC(=O)N(C3CCCCC3)C2=O)c2ccccc21	none
CC1(C)NC(=O)N(CC(O)Cn2c3ccccc3c3ccccc32)C1=O (stereo not given)	none
O=C1c2cccc3cc(Br)cc(c23)C(=O)N1Nc1ccc(Cl)cc1	none
CCOC(=O)c1c(C)n(CC)c2ccc(O)cc12	none
CC(=O)/C(C#N)=C(\N=C\N(C)C)SCc1c(Cl)cccc1Cl	none
Cc1cccc(CN2CCN(C(=O)CC(C)C)CC2)c1	Vaccinia pol inh 59.3
CCc1cc2c(=O)c(-c3ccc4c(c3)OCO4)coc2cc1O	Vaccinia pol inh 82.1
Nc1cccc(C2=NCCN2)c1	none
CCN(CC)C(=O)c1cc(-c2ccco2)nc2ccccc12	none
O=C(OCCO)c1cccc2c1-c1ccccc1C2=O	Vaccinia pol inh 74
Oc1ccc(Br)cc1C=NCc1ccccc1	none
CCCC[n+]1cc(-c2ccccc2)nc(N2CCCCC2)n1	none
CCCCc1c(C)nc2ccc(Br)cc2c1SCCC(=O)O	none
COc1ccc(-c2cc(=NCCc3ccccc3)c3cc(C)ccc3o2)cc1	Vaccinia pol inh 41
Cn1ccnc1C(=O)c1cc(-c2ccco2)nc2ccccc12	none
CCC(CO)NC(=O)c1cc2cc(Br)cc(Br)c2o1 (stereo not given)	none
COc1ccc2c(c1)C(=NN)c1cc(OC)ccc1-2	Vaccinia pol inh 68
COc1ccccc1Nc1nc(-c2ccccc2)c2cc(Cl)ccc2n1	none
C[n+]1ccc(/C=C/c2ccccc2O)c2ccccc21	none
COc1ccc(S(=O)(=O)N2Cc3ccccc3CC2C(N)=O)cc1OC (stereo not given)	none
CC(=O)Nc1ccc2nc(NC(=O)c3ccc(C#N)cc3)sc2c1	none
Cc1sc(/N=C/c2c[nH]c3ccccc23)c(C#N)c1C	none
COC(=O)c1ccc(-n2c(C)ccc2C)cc1	none
O=c1oc(C2CC2)nc2ccccc12	none
Cc1ccc2oc(-c3ccc(Cl)cc3)cc(=O)c2c1	none
Cc1ccc2oc(=O)c3cc(C(=O)NCCN4CCN(Cc5ccccc5)CC4)sc3c2c1	none
COc1ccc(C(=O)N2CCc3cc(OC)c(OC)cc3C2C)cc1 (stereo not given)	none
Cc1ccc(-c2cc(C(=O)c3nccn3C)c3ccccc3n2)cc1	none
O=c1oc2c(-c3ccc(F)cc3)cc(O)cc2s1	none
COc1ccc2c(C)cc3nncn3c2c1	Vaccinia pol inh 77.7
O=C(Nc1cccc(C2=NCCN2)c1)Nc1cccc(C2=NCCN2)c1	Vaccinia pol inh 78.4
CCOc1ccc(CCNc2nnc3c4ccccc4n(CC)c3n2)cc1	none
CN1c2ccccc2Oc2nnc(NCc3ccccc3)cc21	none
CC1CC(C)CN(C(=O)Cn2c(=O)n(-c3ccc(Cl)cc3)c(=O)c3c4c(sc32)CCC4)C1 (stereo not given)	none
COc1ccc2c(ccc(/C=C3\Sc4ccccc4N3C)[n+]2C)c1	Vaccinia pol inh 20
COc1ccc2c(c1)c1c3n2CCNC3CCC1 (stereo not given)	none
CC(=O)N1CCN(C(=O)COc2ccc(C#N)cc2)CC1	none
N=C1/C(=C\c2coc3ccccc3c2=O)C(=O)N=C2SC=NN12	Vaccinia pol inh 46
COC(=O)c1cc(CCl)oc1C	none
CCOC(=O)c1c(C)n(Cc2ccccc2)c2ccc(O)cc12	none
Cc1cccc(-c2noc(CCC(=O)NC(C)(C)C)n2)c1	none
CCN1CCN(c2ccc(Nc3ccnc4cc5ccccc5cc34)cc2)CC1	Vaccinia pol inh 14
O=C(CSc1ncn[nH]1)Nc1cccc(Br)c1	none
O=C(CSc1ccc2ccccc2c1)Nc1ccccc1N1CCOCC1	none
COc1ccccc1CNCC(O)Cn1c2ccccc2c2ccccc21 (stereo not given)	none
Fc1ccc(C2Nc3ccc(OC(F)(F)F)cc3C3C=CCC32)cc1 (stereo not given)	none
COC(=O)C1=C(O)c2ccccc2S(=O)(=O)N1C	none
Cc1nc2ccccn2c1-c1ccnc(=S)[nH]1	none
Cc1c(CC(=O)O)c(=O)oc2c(C)c3occ(C(C)(C)C)c3cc12	none
Cc1cc2nc(-c3ccc(Cl)nc3)[nH]c2cc1C	none
O=C1NC(=Nc2ccccc2)S/C1=C\c1ccccc1	none
Cc1cc(N)cc2[nH]c(-c3ccc(N)cc3)nc12	Vaccinia pol inh 60
COc1ccccc1N1CCN(/N=C/c2sccc2C)CC1	none

Compound activity from PubChem.
